This note sets out measurements from PubChem BioAssay AID1851 (National Center for Advancing Translational Sciences (NCATS), 2009).

Where “and” joins values, the source holds several entries; their conditions need not be identical. Equal entries are not always repeated. Out of some 16,000 compounds screened, about 5,800 (36%) were called active. About 23% were inconclusive and are not listed. The list shows a part of the results. A number with no mark means an inactive call. Calls follow the shape of the dose curve; as a rule, active = well fitted curve in the direction sought with a large enough effect; inconclusive = small, poorly fitted or top-dose-only effect, or effect the other way; inactive = no such curve, though single readings can be large or run the other way.
% is scaled to controls: 0 for no effect and ±100 for the full control effect.

Cytochrome P450 2C19 (Homo sapiens), sequence (P33261 whole entry, looked up): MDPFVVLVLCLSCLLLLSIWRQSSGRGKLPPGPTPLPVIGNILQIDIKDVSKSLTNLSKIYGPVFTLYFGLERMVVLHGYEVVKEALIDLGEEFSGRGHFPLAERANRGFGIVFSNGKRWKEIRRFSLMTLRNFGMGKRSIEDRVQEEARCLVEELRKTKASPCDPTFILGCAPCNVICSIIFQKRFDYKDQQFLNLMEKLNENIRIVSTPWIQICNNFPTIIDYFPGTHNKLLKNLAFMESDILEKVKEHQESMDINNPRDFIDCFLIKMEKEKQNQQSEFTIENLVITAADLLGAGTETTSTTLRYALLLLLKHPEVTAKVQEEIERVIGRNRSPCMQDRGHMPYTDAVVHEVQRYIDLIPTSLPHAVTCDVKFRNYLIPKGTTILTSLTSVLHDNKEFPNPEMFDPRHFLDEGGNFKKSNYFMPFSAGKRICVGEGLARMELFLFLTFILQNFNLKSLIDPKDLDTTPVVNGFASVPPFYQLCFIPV

The test addresses Cytochrome P450 2C19 (Homo sapiens) (UniProt P33261). As to the kind of experiment: Cytochrome panel assay with activity outcomes. Particulars: recombinant CYP, pro-luciferin dealkylation, luminescence, p450-cyp2c19; series mostly up to 57.1 µM; activity, negative = inhibition: at the top concentration.
For orientation: AC50 means the concentration giving half of the maximal activity seen. Turning to `COC(=O)c1cc(C(=O)c2cccc(Cl)c2Cl)cn1C`, the AC50 is 1.26 µM (active). For the compound `O=[N+]([O-])c1ccc(S(=O)(=O)Cc2ccccc2)c2nonc12`, the half-maximal activity concentration (AC50) was 3.16 µM (active).

As for `CC(C)c1ccc(OCc2ccc(C(=O)N3CCN(c4ccccn4)CC3)cc2)cc1`, the half-maximal activity concentration (AC50) was 11.2 µM (active).

Regarding `O=C(CSc1nnc(CNc2ccc(F)cc2)o1)OC1CCCCC1`, the AC50 is 11.2 µM (active). Turning to `O=C(CCC(=O)OCc1ccc(C(=O)Oc2ccccc2)cc1)Nc1cccc2ccccc12`, the AC50 is 11.2 µM (active).

As for `N#Cc1cccc(-c2nc3cnc(N4CCOCC4)nc3n(C[C@H]3CCCO3)c2=O)c1`, the “activity, negative = inhibition” value was 11.7%. `CN1CCc2c(c3c(n2C)CCN(C)[C@H]3c2ccccc2F)[C@@H]1c1ccccc1F`: the “activity, negative = inhibition” value was -14.2%. In the case of `CCCC[C@@H]1C[C@H]1C(NC(=O)c1ccccc1)c1ccccc1C(F)(F)F` (stereo partly drawn), the AC50 is 0.501 µM (active).

On to `CCn1ccc(C(=O)NC2=C(C#N)CCC2)n1`, for which the “activity, negative = inhibition” value is -26.6%. For `O=C(O)c1cc2cc(OCc3ccccc3)ccc2[nH]1`, the “activity, negative = inhibition” value was -19.8%.

Take `Cc1ccc(-c2nn(C)c(=O)c3ccccc23)cc1CNC(=O)Cn1nc(-c2ccccc2)c2ccccc2c1=O`: the AC50 was 7.94 µM (active).

As for `CC1(C)NC(=O)N(c2ccc([N+](=O)[O-])c(C(F)(F)F)c2)C1=O`, the concentration at half-maximal activity (AC50) was 126 nM (active) and 251 nM (active). As for `c1csc(CNc2cc(-c3ccoc3)ncn2)c1`, the AC50 was 10 µM (active). For the compound `COC(=O)c1cc(OC)c(OC)cc1NC(=S)N1CCCCC1`, the concentration at half-maximal activity (AC50) is 6.31 µM (active). In the case of `CCCS(=O)(=O)N1CCCC(C(=O)NCCN(C)Cc2ccccc2)C1` (stereo not drawn), the “activity, negative = inhibition” value is -12.9%. As for `CCOC(=O)Cn1c(CN(Cc2ccccc2)Cc2ccccc2)nc2c1c(=O)[nH]c(=O)n2C`, the AC50 was 15.8 µM (active). Take `CN(C/C=C\c1ccccc1)Cc1cccc2ccccc12`: the AC50 was 0.501 µM (active). Turning to `COC(=O)c1c(NC(=O)CC2Nc3ccccc3NC2=O)sc(C)c1C` (stereo not drawn), the AC50 is 11.2 µM (active). Consider `CC(C)Oc1ccc2ccccc2c1C=O`, for which the AC50 is 10 µM (active). As for `O=C(O)[C@H](CCc1ccccc1)N1C(=O)c2ccccc2C1=O`, the activity, negative = inhibition is -17.1% [at 11.4 µM]. As to `N#C/C(=C\Nc1ccccn1)C(=O)C1CC1`, the activity, negative = inhibition was -23.3% [at 11.4 µM]. For the compound `O=C(Nc1cccc(F)c1)N1CCCC2(CCN(C(=O)c3cc(C(F)(F)F)cc(C(F)(F)F)c3)CC2)C1`, the “activity, negative = inhibition” value was -20.2%. For the compound `CC(=C/c1ccccc1)/C=N/n1cnnc1`, the half-maximal activity concentration (AC50) was 0.355 µM (active). As to `CCOC(=O)C(NC(C)=O)C(=O)O` (stereo not drawn), the “activity, negative = inhibition” value is -5.2%. On the same count and under the same terms, as for `O=C(O)/C=C\C(=O)Nc1ccc2c(c1)C(=O)c1cc(F)ccc1-2`, the figure is 28.8% [at 11.4 µM]. The same measure, in the same setting: as for `c1ccc2c(c1)CCCc1cc(NCCN3CCOCC3)nnc1-2`, the figure is 38% [at 25.6 µM]. As to `COc1cccc(-c2ccc3ncnc(N(C)Cc4ccco4)c3c2)c1`, the AC50 was 2 µM (active). Consider `CC(C)(C(=O)c1cccnc1)c1cccnc1`, for which the activity, negative = inhibition is -11.6% [at 25.6 µM]. The same measure, in the same setting: with `O=C(O)[C@@H](c1ccccc1)[C@@H](C(=O)O)c1ccccc1` the figure was 8.57% [at 11.4 µM]. Regarding `CNc1ncnc2c1ncn2[C@H]1C[C@@H](OP(=O)(O)O)[C@H](COP(=O)(O)O)O1`, the “activity, negative = inhibition” value was 6.61%. Take `O=C(O)CCC(=O)N1CCc2cc(S(=O)(=O)N3CCCCC3)ccc21`: the “activity, negative = inhibition” value was -17%.

In the case of `C[C@H](c1ccccc1)N1C(=O)[C@H]2[C@@H]3[C@H](O)[C@H](O)CC(=O)[C@H]3CC[C@H]2C1=O`, the activity, negative = inhibition was -0.855% [at 11.4 µM]. `CC(C(=O)NC1CCCC1)N(C(=O)c1ccc(-c2ccccc2)[nH]1)c1ccccc1F` (stereo not drawn): the AC50 is 3.98 µM (active).

Consider `COc1ccc(C(=O)N2CCC[C@@]3(CCN(CC(C)C)C3)C2)cc1`, for which the “activity, negative = inhibition” value was 6.79%. Consider `CCN(c1ccccc1)S(=O)(=O)c1ccc(NC(=S)NC(=O)c2cccs2)cc1`, for which the concentration at half-maximal activity (AC50) was 3.98 µM (active). Still for that read-out and setting: as for `COc1ccc2nc(N3C(=O)CC(Cc4ccc(Cl)cc4)C3=O)sc2c1` (stereo not drawn), the figure is 3.55 µM (active). On the same count and under the same terms, with `COc1ccc2c(c1)CCc1c(C(=O)N3CCCCCC3)noc1-2` the figure was 11.2 µM (active). As to `CCN1C(=O)[C@H]2[C@H]3[C@H](O)[C@H](O)C/C(=N/OCC[C@H]4C=C[C@H](OC(C)=O)[C@@H](COC(C)=O)O4)[C@@H]3CC[C@@H]2C1=O`, the activity, negative = inhibition was 0.181% [at 11.4 µM]. For the compound `CCN1CCCCC(=N/O)/C(=N/O)CCCC1`, the activity, negative = inhibition was 10.8% [at 11.4 µM].

As to `CO[C@@H]1COC(=O)CCC[C@@H](C)[C@H](OC)COC(=O)CCC[C@H]1C`, the activity, negative = inhibition is 5.51% [at 11.4 µM]. As for `COC(=O)[C@@H]1CC[C@H](C)[C@@H](c2ccc(C)cc2)N1C(=O)c1ccc(/C=N\O[C@@H](C)CN2CCCc3nc(C)c(C)cc32)cc1`, the activity, negative = inhibition was 24.5% [at 11.4 µM]. Turning to `Cn1sc(NC(=O)c2ccccc2Cl)nc1=O`, the concentration at half-maximal activity (AC50) was 14.1 µM (active). Still for that read-out and setting: as for `Cc1ccc(C(=O)Nc2ccc3nccnc3c2)cc1`, the figure is 14.1 µM (active); as for `CCc1c(C(=O)NCc2ccc3c(c2)OCO3)[nH]c(C)c1C(C)=O`, 7.08 µM (active). As to `CCOC(=O)C1CCN(c2c(NCc3ccc(C(=O)NCCC(C)C)cc3)c(=O)c2=O)CC1`, the AC50 is 3.16 µM (active). `COc1cc(Cn2cnnn2)ccc1O`: the “activity, negative = inhibition” value is -23.8%. The same measure, in the same setting: as for `Cc1nc2cnc(N(C)C)nc2n(Cc2cccs2)c1=O`, the figure is -27%. Turning to `O=C(NC1CCCC1)C(c1ccsc1)N(Cc1ccccc1)C(=O)Cc1cccs1` (stereo not drawn), the AC50 is 5.01 µM (active).
